Data taken from the supplement of paper PMC6555819.

Columns and labels:
Test in all cases: PBM binding z-score (relative to random genomic background probes); higher = stronger binding; sequences stand for … in GC…GCGATTGACAGCGTAGAATGAAGG
[1] = test system: FXR:RXRa (NR concentration 270 nM, RXRa partner concentration 90 nM)
Outline: (§1)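 Binding z-scores take random background probes as their reference. They come from custom Agilent 4×180K protein-binding microarrays incubated 1 h with ligand-free nuclear receptor dimers, with antibodies against each partner (one per run) detecting binding. Scanned fluorescence was regression-normalized.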

[2] = test system: LXRa:RXRa (NR concentration 270 nM, RXRa partner concentration 90 nM)
Outline: as §1

[3] = test system: LXRa homodimer (NR concentration 270 nM)
Outline: as §1

[4] = test system: LXRb:RXRa (NR concentration 270 nM, RXRa partner concentration 90 nM)
Outline: as §1

[5] = test system: LXRb homodimer (NR concentration 270 nM)
Outline: as §1

[6] = test system: PPARa:RXRa (NR concentration 270 nM, RXRa partner concentration 90 nM)
Outline: as §1

[7] = test system: PPARg:RXRa (NR concentration 180 nM, RXRa partner concentration 90 nM)
Outline: as §1

[8] = test system: PPARg:RXRa 270nM:90nM, anti-RXR (NR concentration 270 nM, RXRa partner concentration 90 nM)
Outline: as §1

[9] = test system: PPARg:RXRa 30nM:10nM, anti-RXR (NR concentration 30 nM, RXRa partner concentration 10 nM)
Outline: as §1

[10] = test system: PPARg:RXRa 90nM:30nM, anti-RXR (NR concentration 90 nM, RXRa partner concentration 30 nM)
Outline: as §1

[11] = test system: PPARg:RXRa DBDmut IVT, anti-RXR (DBD mutation: RXRa K156A/R161A, NR concentration 270 nM, RXRa partner concentration 90 nM)
Outline: as §1

[12] = test system: PPARg:RXRa IVT, anti-PPARg (NR concentration 270 nM, RXRa partner concentration 90 nM)
Outline: as §1

[13] = test system: PPARg DBDmut:RXRa IVT, anti-PPARg (DBD mutation: PPARg1 K132A/R137A, NR concentration 270 nM, RXRa partner concentration 90 nM)
Outline: as §1

[14] = test system: PPARg DBDmut IVT, anti-PPARg (DBD mutation: PPARg1 K132A/R137A, NR concentration 270 nM)
Outline: as §1

[15] = test system: PPARg homodimer (NR concentration 180 nM)
Outline: as §1

[16] = test system: PXR:RXRa (NR concentration 270 nM, RXRa partner concentration 90 nM)
Outline: as §1

[17] = test system: PXR homodimer (NR concentration 270 nM)
Outline: as §1

[18] = test system: RARa:RXR (NR concentration 270 nM, RXRa partner concentration 90 nM)
Outline: as §1

[19] = test system: RARa homodimer (NR concentration 270 nM)
Outline: as §1

[20] = test system: RARb:RXRa (NR concentration 270 nM, RXRa partner concentration 90 nM)
Outline: as §1

| Sequence | PBM binding z-score [1] | PBM binding z-score [2] | PBM binding z-score [3] | PBM binding z-score [4] | PBM binding z-score [5] | PBM binding z-score [6] | PBM binding z-score [7] | PBM binding z-score [8] | PBM binding z-score [9] | PBM binding z-score [10] | PBM binding z-score [11] | PBM binding z-score [12] | PBM binding z-score [13] | PBM binding z-score [14] | PBM binding z-score [15] | PBM binding z-score [16] | PBM binding z-score [17] | PBM binding z-score [18] | PBM binding z-score [19] | PBM binding z-score [20] |
| --- | --- | --- | --- | --- | --- | --- | --- | --- | --- | --- | --- | --- | --- | --- | --- | --- | --- | --- | --- | --- |
| TTACCAAGGTGACCTGAGGTCGTTGATCCAACTC | 3.01 | 5.21 | 3.22 | 3.72 | -0.159 | 3.47 | 1.7 | 2.13 | 0.705 | 1.34 | 1.69 | 2.92 | 0.109 | -0.145 | 1.47 | 5.57 | 1.38 | 3.89 | -0.101 | 2.5 |
| AATACAGGGACATCGTAGGCCAGAGTACGCACAG | -0.0851 | -0.29 | 0.107 | -0.465 | 0.118 | -0.329 | 1.07 | -0.124 | 0.0369 | 0.0571 | -0.376 | 0.372 | 0.226 | 0.0255 | -0.207 | -0.16 | 0.0295 | -0.225 | 0.123 | – |
| TAGCCTAGGTCAGATCGGGGCAGTATACGCTATA | 3.05 | 1.42 | -0.378 | 1.22 | 0.212 | 1.93 | 0.989 | 1.43 | 0.0966 | 0.842 | 1.23 | 1.66 | 0.079 | -0.613 | -0.167 | 1.89 | -0.84 | 0.828 | -0.404 | – |
| CAACCTAGGTCACCGGAAGGTCAAAGTCCGCATG | 7.05 | 6.32 | 5.53 | 5.93 | 1.49 | 5.6 | 6.23 | 6.31 | 3.11 | 5.38 | 4.96 | 5.75 | 0.0174 | 0.904 | 8.27 | 6.29 | 2.96 | 7.58 | 5.02 | 5.39 |
| ACTCGGAGGACAAATGTCAGAGCTACGCCAGTGA | -0.155 | -0.111 | -0.289 | -0.522 | -0.374 | 0.306 | 1.34 | 1.99 | 0.613 | 1.36 | 0.158 | 0.0513 | 0.143 | -1.07 | -0.0876 | -0.536 | -0.343 | -0.444 | -0.635 | 1.44 |
| CGAACTAGGTCAACGACAGTGAATCTCCGCACGC | 3.59 | 2.08 | 0.0952 | 1.47 | -0.0209 | 4.54 | 7.37 | 6.13 | 3.91 | 5.64 | 7.66 | 7.96 | 4.33 | 5.05 | 2.87 | 0.983 | -0.0485 | 1.99 | -0.0648 | 3.83 |
| CCTCGGAGGACAACAGGATGTCAGAGCTGCCAGA | -0.208 | -0.272 | -0.316 | -0.845 | -1.16 | -0.631 | 0.183 | -1.12 | -0.754 | -1.23 | 0.0272 | -0.669 | -0.339 | -1.74 | -0.00372 | -0.729 | -0.378 | -0.712 | -0.0154 | 1.13 |
| CGAACTAGGTCAGAACAGGACATTGAAGGATGAT | 1.42 | 1.55 | 0.178 | 0.649 | -0.13 | 3.32 | 5.42 | 4.48 | 1.68 | 3.62 | 7.08 | 7.32 | 2.82 | 2.2 | 1.27 | 1.96 | 0.214 | 1.66 | 0.708 | – |
| CGTCAAAGTTCAAGCTAACGTAACAGAAAGCAGC | 7.1 | 6.1 | 3.7 | 3.81 | 1.32 | 4.93 | 4.58 | 5.18 | 2.29 | 4.32 | 0.497 | 1.77 | 1.34 | 1.15 | 3.13 | 4.47 | 2.52 | 3.3 | 2.21 | 5.24 |
| GCTGCTAGGTCAGGATGGTCAGCTAACGGGTACG | 0.825 | 0.646 | -0.251 | 0.268 | -0.621 | 1.6 | 0.968 | 1.04 | -0.242 | 0.479 | 2.74 | 3.02 | -0.328 | -0.66 | 0.599 | 0.108 | -0.722 | 0.555 | -0.167 | – |
| CAAACTAGGTCACGAAAGGGCAAAGTCGAATGAC | 5.72 | 6.91 | 2.43 | 5.14 | 0.531 | 5.68 | 9.64 | 7.9 | 6.2 | 8.08 | 8.03 | 9.13 | 2.95 | 1.67 | 4.28 | 5.85 | 0.485 | 5.03 | 2.03 | 4.99 |
| CCTACTGGGCCACGTAAGGTCATTGATTCAGTGA | 3.42 | 5.12 | 3.52 | 3.3 | -0.468 | 3.47 | 3.29 | 3.76 | 0.808 | 2.54 | 5.56 | 5.43 | 0.00703 | -0.733 | 1.14 | 4.38 | 1.49 | 3.25 | 0.62 | 3.02 |
| CCTTACGGGTCACTCCATGTTATAGCATCGGAGT | 4.2 | 4.36 | -0.0151 | 2.66 | 0.251 | 4.37 | 3.24 | 3.49 | 0.894 | 2.33 | 2.24 | 3.12 | 0.606 | 0.266 | 2.26 | 2.73 | 0.163 | 3.26 | 0.537 | 3.59 |
| ACAGACAGGTGAGTGAAGGTCACTCAGCTGGACG | 2.41 | 2.98 | 0.517 | 1.82 | -0.302 | 2.61 | 1.51 | 1.98 | 0.232 | 1.46 | 0.842 | 2.27 | 0.253 | 0.153 | 1.49 | 3.66 | 0.106 | 2.82 | 0.0123 | – |
| CAGCCTAGTTCAGGGCCAGTATAGGAGGAACGTT | 0.0528 | -0.124 | -0.0841 | -0.218 | -0.532 | -0.241 | -0.041 | -0.6 | -0.567 | -0.509 | -0.416 | -0.592 | -0.87 | -0.941 | -0.37 | -0.0793 | 0.431 | -0.13 | -0.131 | 1.05 |
